This is one part of a sample in which hits are shown more often than they occur.
RE007 growth inh = qHTS Assay for Inhibitors of the HIV-1 protein Vpr; S. pombe RE007 Vpr strain, BacTiter-Glo ATP luminescence, 24 h; Potency, µM (titrated, usually from 92.2 µM), most hits filed as inhibitors; 0.21% of 360,000 active; AID 651644, 2012; active means well fitted falling curve with a large enough effect; inconclusive means small, poorly fitted or top-dose-only effect; inactive means no such curve, though single readings can be large or run the other way; further: nearly all actives have a fitted effect of over 50% in size
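Fission yeast strain RE007, carrying one chromosomally integrated HIV-1 vpr copy, was seeded at OD 0.01 in PMG+AL medium with 23 nL pinned compound. After 24 h at 30 °C and 99% humidity, viability was read by BacTiter-Glo luminescence.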
TbPYK inhibitor = qHTS of Trypanosoma Brucei Inhibitors; pyruvate kinase (Trypanosoma brucei), Q57TT1; TbPYK enzyme, Kinase-Glo Plus ATP luminescence, 45 min; Potency, µM (top dose mostly 76.8 µM), hits mostly inhibitors; 0.12% of 410,000 active; AID 624173, 2012; further: nearly all actives have a fitted effect of over 50% in size
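Assay buffer: 50 mM TEA pH 7.2, 100 mM KCl, 10 mM MgCl2, 0.05% BSA, 0.01% Tween-20. Pyruvate kinase from T. brucei plus substrate met compound, then ADP (130 uM final). Luminescence was read post 45 min RT.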
LmPK inh = qHTS Assay for Inhibitors of Leishmania Mexicana Pyruvate Kinase (LmPK); purified LmPK, Kinase-Glo ATP luminescence, 1 h; Potency, µM (top dose mostly 57.5 µM), most hits filed as inhibitors; 0.37% of 290,000 active; AID 1721, 2009
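Pyruvate kinase activity monitored as ATP production (luciferase luminescence). Conditions: 0.1 nM enzyme, 0.5 mM PEP, 0.1 mM ADP, 1 h, RT; normalized against uninhibited and no-enzyme wells.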
CHX counter = Cycloheximide Counterscreen for Small Molecule Inhibitors of Shiga Toxin; cell reporter, cycloheximide protein synthesis inhibition counterscreen; max response, %; 12% of 300,000 active; AID 2314, 2010; in the data active means max response mostly above about 13%, no sharp cut-off; inactive means mostly below about 14%; further: read at 38.3 µM for the half of the compounds with a filed dose
Shiga toxin inh = A qHTS for Small Molecule Inhibitors of Shiga Toxin; Vero cells, Shiga toxin protein synthesis inhibition reporter; AID 2315, 2010; inhibition, % at 38.7 µM; 9.2% of 290,000 active; in the data active means inhibition mostly above about 28%, no sharp cut-off; inactive means mostly below about 43%
Giardia FBPA inh = qHTS Assay for Inhibitors of Fructose-1,6-bisphosphate Aldolase from Giardia Lamblia; A8B2U2; purified Giardia FBPA; Potency, µM (titrated, usually from 59.6 µM), usual class: inhibitors; 0.71% of 290,000 active; AID 2451, 2010; further: nearly all actives have a fitted effect of over 55% in size
Target sequence (A8B2U2 whole entry, looked up): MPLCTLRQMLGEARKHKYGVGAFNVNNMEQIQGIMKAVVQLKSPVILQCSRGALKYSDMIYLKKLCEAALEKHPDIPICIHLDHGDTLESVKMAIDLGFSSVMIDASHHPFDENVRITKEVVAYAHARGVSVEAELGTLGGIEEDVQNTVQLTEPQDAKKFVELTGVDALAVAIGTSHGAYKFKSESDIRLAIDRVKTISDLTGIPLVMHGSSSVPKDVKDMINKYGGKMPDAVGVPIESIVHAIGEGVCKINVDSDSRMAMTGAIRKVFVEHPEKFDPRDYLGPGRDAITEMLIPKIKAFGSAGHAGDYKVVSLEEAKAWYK
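Giardia FBPA (40 nM reagent) was preincubated 10 min at RT with compound (up to 57.5 uM final), then substrate plus GAPDH/TPI/NAD/arsenate coupling system with diaphorase/resazurin was added; resorufin fluorescence (525/598 nm) was read after 20 min.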
Hits are given with their value; 0 = inactive; ? = inconclusive; - = no result given; + = active, no number; [ ] = dose if it differs, or a comment. Unless noted, the call rests on the fitted dose curve; in most records, active means well fitted curve in the direction sought with a large enough effect; inconclusive means small, poorly fitted or top-dose-only effect, or another doubt; inactive means no such curve, though single readings can be large; an effect the other way counts as inactive or inconclusive.

SMILES	RE007 growth inh	TbPYK inhibitor	LmPK inh	CHX counter	Shiga toxin inh	Giardia FBPA inh
COc1ccc(-c2nc3c(s2)CN(S(C)(=O)=O)CC3)cc1OC	0	0	0	0	0	0
COc1ccc(C(C#N)N2N=C(c3ccccc3)CC2c2ccccc2)cc1OC (configuration not stated)	0	0	0	68.5	44.3	?
CCC[C@H]1C[C@H](C(=O)N[C@H]([C@@H]2O[C@H](SC)[C@@H](O)[C@H](O)[C@@H]2O)[C@H](C)O)N(C)C1	-	-	-	-	-	0
Cc1ccccc1/C=C1\Oc2ccccc2C1=O	0	0	-	-	-	-
C=C(C)C1CC=C(C)/C(=N\NC(=O)CNc2cccc3ccccc23)C1 (configuration not stated)	0	0	0	0	0	0
O=C(Nc1ccccc1C(F)(F)F)c1cc2nc(-c3ccccc3)cc(-c3ccccc3)n2n1	-	0	-	-	-	-
COc1ccc(C(C#N)N2N=C(C)CC2c2ccccc2)cc1OC (configuration not stated)	0	0	0	0	0	?
c1ccn(-c2ccc(N3CCOCC3)cc2)c1	0	0	0	37.9	49.0	0
Oc1oc(-c2ccccc2)nc1C=NCc1ccccc1	0	0	0	61	119	0
COc1ccc(/C=C2\SC(=S)N(CC(=O)NCCO)C2=O)cc1	0	0	0	21	0	0
Cc1ccc(Cn2nc(C)cc2C(=O)Nc2ccc(Cl)cc2)cc1	0	0	0	39	72	0
COc1c(/C=N/Nc2ccc(C(=O)O)cc2)c(CCN(C)C(C)=O)cc2c1OCO2	0	0	0	25	70	0
Cc1csc(NC(=O)c2cccn2C)n1	0	0	17.8µM	61.8	102.1	-
CCc1ccccc1OCC(=O)NC1CCCC1	0	0	0	0	0	0
CCc1ccc(CNC(=O)c2ccc3nc(C4CCCCC4)oc3c2)nc1	-	-	0	46	33	-
OCCCCNCc1ccc(OCc2ccc(Cl)cc2Cl)cc1	0	0	0	0	0	0
CCC1(C2=CCCCC2)C(=O)NC(=S)N=C1N (configuration not stated)	0	0	-	-	-	-
CSc1nnc(-c2cc3c(s2)-c2ccccc2CC3)o1	0	0	0	24.8	79.8	0
COc1cc(C(=O)NC2CCN(CC(=O)Nc3cccc(C)c3C)CC2)cc(OC)c1OC	0	0	0	0	0	0
Oc1cccc(C=NNc2ccccn2)c1	0	0	-	-	-	-
CCOC(=O)[C@]12CCC=C1N(Cc1ccc(Cl)cc1Cl)C(=O)[C@H](CC(=O)N1CCC(c3ccccc3)CC1)C2	0	0	-	-	-	-
CN(CCc1ccccn1)C(=S)NC(=O)c1ccco1	0	0	0	0	0	?
CCOc1ccc(/C=N/NC(=O)CC(=O)NCc2ccccc2)cc1	0	0	0	0	0	0
CCS(=O)(=O)N1CCc2nc(-c3ccccc3)sc2C1	0	0	0	47.7	72.4	0
Cc1nc2cc(-c3ccc(Br)cc3)[nH]n2c(=O)c1Cl	0	0	0	0	0	?
SMILES	RE007 growth inh	TbPYK inhibitor	LmPK inh	CHX counter	Shiga toxin inh	Giardia FBPA inh
O=C(CSc1nnc(-c2ccco2)o1)N1CCCCC1	0	0	0	25	66	-
CC(=O)C1=CCC(c2cccs2)N(S(=O)(=O)c2ccc(C)cc2)C1 (configuration not stated)	0	0	-	-	-	-
CC(C)(C)c1ccc(C(=O)N/N=C/c2ccccn2)cc1	?	0	0	45	85	0
N=c1oc2cc(O)ccc2cc1C(=O)Nc1ccccn1	-	-	0	13.9	51.9	0
CC(/C=C/c1ccco1)=N/NC(=O)Cc1cccs1	0	0	0	14.3	0	0
Cc1ccc(C(=O)C=Cc2cccc(C)c2)cc1	0	0	-	-	-	-
Cc1ccccc1C(=O)NC1CCN(CC(=O)Nc2ccc3c(c2)OCCO3)CC1	0	0	0	0	0	0
CCCOc1ccccc1C(=O)N(Cc1cccc(Br)c1)C1CCS(=O)(=O)C1 (configuration not stated)	0	0	0	0	0	-
COC(=O)c1cccc(NC(=O)/C=C/c2ccc([N+](=O)[O-])cc2)c1	0	0	0	0	0	0
CC(NC(=O)C1CCN(S(=O)(=O)c2cc([N+](=O)[O-])ccc2Cl)CC1)c1ccccc1 (configuration not stated)	0	0	0	0	0	0
Cc1onc(-c2ccccc2)c1C(=O)N/N=C/c1cc(Br)c(Br)o1	0	0	0	0	0	0
COc1cccc(CNC(=O)Cn2c(=O)oc3cc(S(=O)(=O)N4CCCC4)ccc32)c1	-	0	-	-	-	-
CSc1ccc(-c2nc(CSCC(=O)N3CCOCC3)c(C)o2)cc1	0	0	0	27	108	0
CCCCNC(=O)[C@H](Cc1c[nH]c2ccccc12)NC(=O)c1ccccc1Cl	0	0	0	0	0	0
O=C(O)c1ccc(N/N=C/c2ccc(-c3ccccc3)cc2)cc1	?	0	0[11.5 µM]	27	0	0
CCOC(=O)Nc1sc2c(c1C#N)CCCC2	?	0	0	31	74	0
NC(=O)c1ccccc1NC(=O)c1ccoc1	0	0	0	0	0	-
O=C(Nc1cnc2ccccc2c1)N1CCOCC1	0	0	0	42	64	0
CCC(C(=O)Nc1cc(C(=O)Nc2cc(C)ccn2)ccc1Cl)c1ccccc1 (configuration not stated)	0	0	0	19	0	0
Oc1ccc(N=Cc2ccc(-c3cccs3)s2)cc1	0	0	0	0	0	3.54µM
NC(=O)NCC(N)C(=O)O (configuration not stated)	-	-	-	-	-	0
COc1ccc(NC(=O)CCn2nc(C)cc2C)cc1	0	0	0	0	0	0
N=C1/C(=C\c2ccc(-c3cccc(C(=O)O)c3)o2)C(=O)N=C2SC=C(c3ccccc3)N12	0	0	0	26.4	56.4	0
CCN(CC)c1ccc(C(=O)O)cc1	0	0	0	0	0	0
O=C(c1cc(-c2ccccc2O)on1)N1CCOCC1	0	0	0	31	80	0
SMILES	RE007 growth inh	TbPYK inhibitor	LmPK inh	CHX counter	Shiga toxin inh	Giardia FBPA inh
COc1ccc2cc(/C(C)=N/NC(=S)Nc3cc(S(=O)(=O)N4CCOCC4)ccc3N3CCOCC3)ccc2c1	-	-	0	21	0	0
O=C(Cc1ccccc1)N/N=C/c1ccc(OCC(=O)Nc2ccccc2)cc1	0	0	0	0	0	0
Cc1ccc(NC(=O)C2OCCc3ccccc32)cc1 (configuration not stated)	0	0	0	40	79	0
COc1ccc(-n2c(CCC(=O)O)ccc2-c2ccc(F)cc2)c(OC)c1	0	0	0	0	0	0
COCCn1c(C)cc(C(=O)COC(=O)CNC(=O)c2ccccc2)c1C	0	0	0	61	99	0
COC(c1ccccc1)c1nnc(CCC(=O)N(C)CCc2ccccc2)o1 (configuration not stated)	0	0	0	0	0	0

High-throughput results: PubChem, National Center for Advancing Translational Sciences (NCATS)
